The source of these data is PubChem BioAssay.

Experiment [1] deals with Wnt5a (protein binding on small-molecule microarray). Put plainly: Wnt5a binders on small-molecule microarray, primary screen, biophysical, 635/667 nm fluorescence (AID 1142).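 Further: fluorescence read at 667 nm with signal to noise per printed feature.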 Particulars: 635 nm fluorescence, higher = more signal.
A short description of experiment [2]: cell viability in Huh7 cells, primary screen, cytotoxicity control for HCV replication inhibitor project, CellTiter-Glo luminescence, basal, 48 h (AID 1143).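 Further: Huh7 hepatoma cells carrying a hepatitis C replication reporter with no stimulus; test concentration not given here.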 Conditions: Huh7 HCV replicon, higher = more signal, called active from +8 up or from −8 down.
Experiment [3] is described as follows: P. aeruginosa biofilm formation inhibitors, primary screen, PAO1 strain, BacTiter-Glo luminescence, LB-PBS (AID 1144). Particulars: 12 h, higher = more signal.
Experiment [4] is described as follows: CREB reporter modulators without forskolin, primary screen, cell-based, PC12, CRE-LacZ reporter, unstimulated (AID 1145). Conditions: no forskolin, luminescence, 4.5 h, higher = more signal, called active from +8 up or from −8 down.
The nature of experiment [5]: CREB reporter modulators under forskolin, primary screen, cell-based, PC12, CRE-LacZ reporter, forskolin-stimulated (AID 1146).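 Further: PC12 cells with 6xCRE LacZ reporter stimulated by forskolin 10 µM; beta-galactosidase reporter signal reflecting CREB driven transcription.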 Conditions: luminescence, 4.5 h, higher = more signal, called active from +8 up or from −8 down.
For experiment [6], the target named is Streptavidin (Streptomyces avidinii) (UniProt P22629). The experiment in a line: streptavidin binders on small-molecule microarray, primary screen, artefact control for SMM compound annotation, biophysical, 635/667 nm fluorescence (AID 1147).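 Further: signal reflects streptavidin binding to arrayed compounds as a control protein.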 Particulars: streptavidin binding, higher = more signal.
Streptavidin (Streptomyces avidinii), sequence (P22629 whole entry, looked up): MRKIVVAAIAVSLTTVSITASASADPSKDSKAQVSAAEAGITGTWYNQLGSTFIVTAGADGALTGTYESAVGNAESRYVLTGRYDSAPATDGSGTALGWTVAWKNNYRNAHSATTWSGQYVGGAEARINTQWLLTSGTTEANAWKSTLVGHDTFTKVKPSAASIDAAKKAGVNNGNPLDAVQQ
A short description of experiment [7]: small-molecule binders of probe aInhba, primary screen, biochemical, small-molecule microarray, 635/667 nm fluorescence (AID 1148).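 Further: score merges 667nm spot fluorescence with signal-to-noise for antibody binding to printed compounds.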 Particulars: higher = more signal.
In experiment [8] the target is Torsin-1A (Homo sapiens) (UniProt O14656). The experiment in a line: torsin A binders from cell lysate, primary screen, small-molecule microarray, wild-type, 635/667 nm (AID 1149). Particulars: COS7 hTOR1A-WT lysate, 635 nm fluorescence, higher = more signal.
Torsin-1A (Homo sapiens), sequence (O14656 whole entry, looked up): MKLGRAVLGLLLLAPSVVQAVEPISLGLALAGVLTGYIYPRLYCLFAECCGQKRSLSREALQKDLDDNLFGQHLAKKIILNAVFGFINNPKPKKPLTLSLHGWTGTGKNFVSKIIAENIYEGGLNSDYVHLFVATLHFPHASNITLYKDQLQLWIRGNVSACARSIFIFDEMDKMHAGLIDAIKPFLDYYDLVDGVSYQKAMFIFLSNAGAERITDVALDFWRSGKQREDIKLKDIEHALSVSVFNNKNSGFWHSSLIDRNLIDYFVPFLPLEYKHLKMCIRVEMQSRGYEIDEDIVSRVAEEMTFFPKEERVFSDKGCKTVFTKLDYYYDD
Experiment [9] has the same target. The experiment in a line: small-molecule binders of mutant TOR1A in lysate, primary screen, cell lysate, small-molecule microarray, COS7 lysate, 635/667 nm fluorescence (AID 1150).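 Further: score pools 667 nm emission and signal to noise measuring lysate protein binding.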 Particulars: COS7 hTOR1A mutant lysate, 635 nm fluorescence, higher = more signal.
Experiment [10] deals with Sonic hedgehog protein (Shh). Put plainly: small-molecule binders of Shh protein, primary screen, biochemical, small-molecule microarray, 635/667 nm fluorescence (AID 1151).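 Further: Shh protein binding to compounds spotted on small-molecule microarray slides; score combines spot fluorescence intensity with signal-to-noise across triplicate slides.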 Conditions: small-molecule microarray binding, 635 nm fluorescence; higher = more signal.
A short description of experiment [11]: E. coli DRC41 culture turbidity changes, primary screen, E. coli filamentation inducer project, strain DRC41, OD650, 48 h (AID 1152).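 Further: E. coli MC1000 strain DRC41 lacking acrAB efflux pump and sulA.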 Conditions: E. coli DRC41 (acrAB sulA), higher = more signal, called active from +8 up or from −8 down.
A short description of experiment [12]: small-molecule binders of probe aLefty1, primary screen, biochemical, small-molecule microarray, 635/667 nm fluorescence (AID 1153).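 Further: score merges spot fluorescence with signal-to-noise ratio from the scanned slide images.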 Particulars: higher = more signal.
A short description of experiment [13]: PSAC antagonists in infected red cells, primary screen, cell-based, P. falciparum Indochina, OD700, 1 h (AID 1154). Particulars: P. falciparum Indochina infected RBC osmotic lysis, higher = more signal, called active from +8 up or from −8 down.
The nature of experiment [14]: PSAC antagonists in infected red cells, primary screen, cell-based, P. falciparum Indochina, OD700, 2 h (AID 1155).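 Further: lysis reports solute entry through the parasite surface anion channel PSAC; channel blockers reduce lysis of infected cells.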 Conditions: P. falciparum Indochina infected erythrocytes, osmotic lysis OD700; higher = more signal, called active from +8 up or from −8 down.
Experiment [15] is described as follows: osmotic lysis modulators in infected erythrocytes, primary screen, PSAC antagonist project, cell-based, P. falciparum Indochina, OD700, 3 h (AID 1156). Particulars: higher = more signal, called active from +8 up or from −8 down.
The nature of experiment [16]: PSAC antagonists in infected red cells, primary screen, cell-based, P. falciparum Indochina, OD700, 18 h (AID 1157). Particulars: P. falciparum Indochina infected erythrocytes, osmotic lysis OD700, 18 h; higher = more signal, called active from +8 up or from −8 down.
Experiment [17] can be described thus: modulators of S6 phosphorylation in cells, primary screen, cell-based, A549, cytoblot, luminescence, serum-stimulated (AID 1158).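 Further: serum-stimulated A549 lung adenocarcinoma cells; signal is phosphorylated S6 detected by cytoblot immunostaining with HRP secondary.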 Conditions: A549 phospho-S6 cytoblot, 5 h, higher = more signal.
In experiment [18] the target is NADPH oxidase 2 (Homo sapiens) (UniProt P04839). Put plainly: NOX2-dependent H2O2 signal modulators, primary screen, NOX inhibitor project, cell-based, HEK293-NOX2, PMA-stimulated, Amplex Red fluorescence (AID 1159). Further: test concentration not given here. Particulars: 45 min, higher = more signal, called active from +8 up or from −8 down.
NADPH oxidase 2 (Homo sapiens), sequence (P04839 whole entry, looked up): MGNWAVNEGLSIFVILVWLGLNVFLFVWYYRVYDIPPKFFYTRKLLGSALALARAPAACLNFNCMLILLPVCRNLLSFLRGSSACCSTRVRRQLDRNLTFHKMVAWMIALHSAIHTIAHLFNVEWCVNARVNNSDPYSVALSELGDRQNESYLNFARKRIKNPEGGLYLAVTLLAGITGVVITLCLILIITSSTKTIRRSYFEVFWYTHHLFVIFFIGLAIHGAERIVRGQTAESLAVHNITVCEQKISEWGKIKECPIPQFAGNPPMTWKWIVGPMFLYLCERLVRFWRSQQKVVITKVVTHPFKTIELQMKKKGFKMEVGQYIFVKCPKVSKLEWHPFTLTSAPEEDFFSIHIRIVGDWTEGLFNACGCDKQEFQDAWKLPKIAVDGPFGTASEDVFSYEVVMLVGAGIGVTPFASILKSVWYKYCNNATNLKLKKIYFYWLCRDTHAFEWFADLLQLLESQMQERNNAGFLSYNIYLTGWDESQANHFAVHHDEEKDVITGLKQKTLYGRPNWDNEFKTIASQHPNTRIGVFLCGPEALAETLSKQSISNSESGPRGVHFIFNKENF
Experiment [19] has as its target NADPH oxidase 4 (Homo sapiens) (UniProt Q9NPH5). The experiment in a line: NOX4-dependent H2O2 signal modulators, primary screen, NOX inhibitor project, cell-based, HEK293-NOX4, tetracycline-induced, Amplex Red fluorescence (AID 1160). Particulars: 45 min, higher = more signal, called active from +8 up or from −8 down.
For experiment [20], the target named is NADPH oxidase 5 (Homo sapiens) (UniProt Q96PH1). The experiment in a line: NOX5-dependent H2O2 signal modulators, primary screen, NOX inhibitor project, cell-based, HEK293-NOX5, Amplex Red fluorescence (AID 1161). Conditions: HEK293-NOX5, ionomycin, 45 min, higher = more signal.
NADPH oxidase 5 (Homo sapiens), sequence (Q96PH1 whole entry, looked up): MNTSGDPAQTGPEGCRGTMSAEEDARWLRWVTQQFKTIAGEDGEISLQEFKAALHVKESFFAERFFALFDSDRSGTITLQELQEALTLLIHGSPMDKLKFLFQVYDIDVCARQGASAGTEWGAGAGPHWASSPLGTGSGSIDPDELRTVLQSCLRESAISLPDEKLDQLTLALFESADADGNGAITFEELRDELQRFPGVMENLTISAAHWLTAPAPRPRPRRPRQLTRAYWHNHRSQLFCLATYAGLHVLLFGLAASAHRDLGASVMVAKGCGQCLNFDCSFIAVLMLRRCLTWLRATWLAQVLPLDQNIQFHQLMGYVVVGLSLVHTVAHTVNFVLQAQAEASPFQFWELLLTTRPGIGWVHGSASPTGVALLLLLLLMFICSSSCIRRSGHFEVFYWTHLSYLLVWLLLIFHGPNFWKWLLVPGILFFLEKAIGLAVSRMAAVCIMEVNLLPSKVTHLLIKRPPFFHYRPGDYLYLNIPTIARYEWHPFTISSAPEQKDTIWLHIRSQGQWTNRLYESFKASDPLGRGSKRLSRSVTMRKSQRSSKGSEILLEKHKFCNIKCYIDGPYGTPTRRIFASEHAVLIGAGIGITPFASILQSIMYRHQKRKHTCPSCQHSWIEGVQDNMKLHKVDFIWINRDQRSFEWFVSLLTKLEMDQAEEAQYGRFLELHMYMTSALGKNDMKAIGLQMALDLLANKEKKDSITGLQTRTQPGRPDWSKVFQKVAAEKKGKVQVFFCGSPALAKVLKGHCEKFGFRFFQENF

Activity calls are given as the source filed them. Unless noted, how the calls were made is not given here.

NADPH oxidase 4 (Homo sapiens), sequence (Q9NPH5 whole entry, looked up): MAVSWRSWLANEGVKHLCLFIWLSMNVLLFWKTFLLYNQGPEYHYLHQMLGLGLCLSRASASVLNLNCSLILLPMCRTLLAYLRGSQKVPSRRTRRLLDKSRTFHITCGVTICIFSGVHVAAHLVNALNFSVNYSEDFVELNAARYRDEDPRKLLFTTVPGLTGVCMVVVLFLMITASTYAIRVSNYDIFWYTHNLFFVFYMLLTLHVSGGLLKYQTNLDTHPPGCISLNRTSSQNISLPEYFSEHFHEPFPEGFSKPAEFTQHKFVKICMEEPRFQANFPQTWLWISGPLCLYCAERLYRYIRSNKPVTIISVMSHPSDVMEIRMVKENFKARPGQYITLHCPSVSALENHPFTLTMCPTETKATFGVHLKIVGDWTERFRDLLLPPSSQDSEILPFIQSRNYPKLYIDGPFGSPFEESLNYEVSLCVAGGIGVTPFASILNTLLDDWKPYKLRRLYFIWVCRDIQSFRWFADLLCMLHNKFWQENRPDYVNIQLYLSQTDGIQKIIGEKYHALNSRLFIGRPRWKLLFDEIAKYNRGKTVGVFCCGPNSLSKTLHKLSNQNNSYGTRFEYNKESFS

For `O=C(O)[C@H](Cc1ccccc1)n1cc(-c2ccccc2)nn1`, the composite z-score was 0.469 in experiment [1]; 0.572 in experiment [6]; -0.0494 in [7]; 0.0641 with Torsin-1A (Homo sapiens) [8]; 0.804 with Torsin-1A (Homo sapiens) [9]; 0.172 in [10]. Moreover, in [12], the composite z-score is -0.144. For the same compound, the z-score is 0.594 (inactive) in experiment [2]; 0.192 (inactive) in experiment [3]; 1.56 (inactive) in experiment [4]; 0.219 (inactive) in experiment [5]; -0.695 (inactive) in [11]; -0.256 (inactive) in [13]. Besides, the z-score in [14] is 0.216 (inactive); in experiment [15] it was -0.564 (inactive); in experiment [16], 0.161 (inactive); in [17], 0.473; in experiment [18], -1.58 (inactive); in experiment [19], 0.283 (inactive). The same compound displayed a z-score in experiment [20] of -0.837.

In the case of `COC(=O)[C@@]1(Cc2ccc(OC)cc2)[C@H]2c3cc(C(=O)N4CCCC4)n(CCc4ccc(O)c(O)c4)c3C[C@H]2CN1C(=O)c1ccccc1`, the composite z-score is -0.0111 in [1]; 0.27 in experiment [6]; 0.147 in [7]; -0.252 with Torsin-1A (Homo sapiens) [8]; 0.641 with Torsin-1A (Homo sapiens) [9]; -0.349 in experiment [10]. Also, the composite z-score in [12] came to 0.378. Besides, the z-score in [2] is -1.27 (inactive); in experiment [3], -0.128 (inactive); in [4] it was 1.54 (inactive); in [5], 0.706 (inactive); in experiment [11], -1.84 (inactive); in experiment [13], 5.39 (inactive). The z-score in experiment [14] is 0.451 (inactive); in experiment [15] it was 2.1 (inactive); in experiment [16], 0.912 (inactive); in experiment [17] it was 0.198; in experiment [18], -3.75 (inactive); in experiment [19], -8.38 (active). In [20], the z-score is -7.92.

Turning to `O=C(CS)NCCCCCNC(=O)[C@@H]1C[C@@H]2C(=O)NCC(=O)N2[C@@H]1c1cccc(OCCO)c1`, the composite z-score in [1] was 0.134; in [6] it was -0.774; in experiment [7], 0.136; with Torsin-1A (Homo sapiens) [8], 0.396; with Torsin-1A (Homo sapiens) [9], -0.0657; in [10] it was 1.77. The composite z-score in experiment [12] was found to be 0.269. The z-score in experiment [2] is -0.556 (inactive); in experiment [3], -1.2 (inactive); in experiment [4] it was -0.268 (inactive); in experiment [5], 0.0712 (inactive); in experiment [11], 3.02 (inactive); in experiment [13], 2.11 (inactive). For the same compound, the z-score in experiment [14] was 0.151 (inactive); in experiment [15], -1.32 (inactive); in [16] it was -1.85 (inactive); in experiment [17] it was 1.86; in experiment [18] it was 1.52 (inactive); in experiment [19], 1.06 (inactive). For the same compound, in experiment [20], the z-score came out at 1.49.

For `COCCOC(=O)N1C(=O)[C@@]2(c3ccccc31)[C@H](C(=O)N1CCCCCCC1)[C@H]1C(=O)O[C@H](c3ccccc3)[C@H](c3ccccc3)N1[C@@H]2c1ccc(OCCO)cc1`, the composite z-score in experiment [1] is 2.59; in experiment [6], 4.29; in experiment [7] it was 2.4; in the experiment with Torsin-1A (Homo sapiens) [8] it was 3.22; in the experiment with Torsin-1A (Homo sapiens) [9], 3.39; in experiment [10] it was 2.31. Moreover, the composite z-score in experiment [12] came out at 3.13. Besides, the z-score in experiment [2] was -2.7 (inactive); in experiment [3] it was -0.276 (inactive); in experiment [4] it was -1.29 (inactive); in experiment [5] it was -0.791 (inactive); in experiment [11] it was -0.448 (inactive); in [13], 8.64 (active). In addition, the z-score in experiment [14] was 1.89 (inactive); in [15], 1.31 (inactive); in experiment [16], 0.976 (inactive); in experiment [17], 0.213; in experiment [18], -0.0367 (inactive); in [19], 0.867 (inactive). The compound also had a z-score in [20] of 1.53.

As for `C=CCC(OC(C)=O)[C@@H]1[C@@H](N(Cc2cc3ccccc3o2)C(=O)Cc2ccc(OC)cc2)c2cc(OCCCO)ccc2N1C(=O)c1ccc2ccccc2c1` (stereo not given in full), the composite z-score in [1] was -0.252; in [6] it was -0.277; in experiment [7], -0.0791; with Torsin-1A (Homo sapiens) [8], -0.748; with Torsin-1A (Homo sapiens) [9], -0.502; in [10], 0.688. Also, the composite z-score in [12] was -0.0252. Moreover, the z-score in experiment [2] is -1.58 (inactive); in [3], -0.352 (inactive); in experiment [4] it was 1.41 (inactive); in [5] it was 0.368 (inactive); in [11], -0.829 (inactive); in experiment [13], 2.31 (inactive). Besides, the z-score in experiment [14] is -0.0382 (inactive); in [15] it was 1.17 (inactive); in experiment [16], -0.0343 (inactive); in experiment [17], 0.559; in experiment [18], -1.16 (inactive); in experiment [19], -1.26 (inactive). Moreover, the z-score in [20] was 1.14.

Consider `O=C1C2C=CC(C(O)c3ccc(-c4ccccc4)s3)N(Nc3ccccc3)C2C(=O)N1c1ccccc1` (stereo not given), for which the composite z-score in [1] is 0.155; in experiment [6], 0.908; in experiment [7], 0.0183; with Torsin-1A (Homo sapiens) [8], -0.499; with Torsin-1A (Homo sapiens) [9], 1.21; in experiment [10], 0.0134. This compound returned a composite z-score in [12] of 0.591. For the same compound, the z-score in experiment [2] is -0.514 (inactive); in experiment [3] it was -1.25 (inactive); in experiment [4], 0.0569 (inactive); in experiment [5], 0.117 (inactive); in [11], -0.517 (inactive); in experiment [13], 8.45 (active). Also, the z-score was 2.11 (inactive) in [14]; 0.214 (inactive) in experiment [15]; 1.1 (inactive) in experiment [16]; -0.505 in experiment [17]; -0.986 (inactive) in experiment [18]; -3.23 (inactive) in experiment [19]. This compound came in with a z-score in experiment [20] of -0.493.

For `COc1ccc([Si](C)(C)[C@H]2[C@H](CCn3cc([C@H](O)c4ccccc4)nn3)O[C@@]3(C(=O)N(C)c4ccccc43)[C@@H]2C)cc1`, the composite z-score was -0.319 in experiment [1]; -0.814 in [6]; -0.0221 in [7]; -0.71 with Torsin-1A (Homo sapiens) [8]; -0.193 with Torsin-1A (Homo sapiens) [9]; 1.36 in [10]. The compound further came in with a composite z-score in experiment [12] of 0.573. Moreover, the z-score is -3.31 (inactive) in experiment [2]; -0.573 (inactive) in [3]; 2.69 (inactive) in experiment [4]; -1.28 (inactive) in [5]; 0.294 (inactive) in experiment [11]; 5.08 (inactive) in [13]. Further, the z-score in experiment [14] is 1.5 (inactive); in experiment [15], 0.56 (inactive); in experiment [16], 0.866 (inactive); in experiment [17], 0.334; in experiment [18], -0.0243 (inactive); in [19] it was 0.0296 (inactive). Also, the z-score in [20] was -1.24.

With `CN(C)CCCCNC(=O)[C@@H]1C[C@@H]2C(=O)N[C@@H](CCCCN)C(=O)N2[C@@H]1c1ccc(O)cc1`, the composite z-score in [1] is 0.0291; in experiment [6], 0.98; in [7], -0.0403; with Torsin-1A (Homo sapiens) [8], 0.584; in the experiment with Torsin-1A (Homo sapiens) [9], 0.435; in experiment [10] it was 1.23. In addition, the composite z-score in experiment [12] turned out to be 0.129. Also, the z-score in [2] was -0.151 (inactive); in experiment [3], -0.0779 (inactive); in experiment [4] it was 0.281 (inactive); in experiment [5] it was -0.773 (inactive); in experiment [11], 0.928 (inactive); in experiment [13], 1.93 (inactive). Moreover, the z-score in experiment [14] was 1.43 (inactive); in experiment [15], -0.079 (inactive); in [16] it was 1.16 (inactive); in experiment [17], 0.297; in [18], 1.42 (inactive); in experiment [19] it was 1.28 (inactive). Moreover, the z-score in [20] was 0.81.
